The record followed here is PubChem BioAssay.

The source made the active and inactive calls.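 How the source made its calls, unless noted: active means luciferase signal above three times the same-plate solvent-only control wells; inactive means the rest.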

The target in the first test is NAD(+) hydrolase SARM1 (Homo sapiens) (UniProt Q6SZW1). In words: SARM1 TIR NADase inhibitors, cell lysate, NAD-Glo luminescence (AID 1508614;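 active means compound whose remaining NAD level is above about 45 nM, limit read from the data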). Conditions: SAM-TIR HEK293T lysate NADase, at 1 µM, stronger effect = higher value.
NAD(+) hydrolase SARM1 (Homo sapiens), sequence (Q6SZW1 whole entry, looked up): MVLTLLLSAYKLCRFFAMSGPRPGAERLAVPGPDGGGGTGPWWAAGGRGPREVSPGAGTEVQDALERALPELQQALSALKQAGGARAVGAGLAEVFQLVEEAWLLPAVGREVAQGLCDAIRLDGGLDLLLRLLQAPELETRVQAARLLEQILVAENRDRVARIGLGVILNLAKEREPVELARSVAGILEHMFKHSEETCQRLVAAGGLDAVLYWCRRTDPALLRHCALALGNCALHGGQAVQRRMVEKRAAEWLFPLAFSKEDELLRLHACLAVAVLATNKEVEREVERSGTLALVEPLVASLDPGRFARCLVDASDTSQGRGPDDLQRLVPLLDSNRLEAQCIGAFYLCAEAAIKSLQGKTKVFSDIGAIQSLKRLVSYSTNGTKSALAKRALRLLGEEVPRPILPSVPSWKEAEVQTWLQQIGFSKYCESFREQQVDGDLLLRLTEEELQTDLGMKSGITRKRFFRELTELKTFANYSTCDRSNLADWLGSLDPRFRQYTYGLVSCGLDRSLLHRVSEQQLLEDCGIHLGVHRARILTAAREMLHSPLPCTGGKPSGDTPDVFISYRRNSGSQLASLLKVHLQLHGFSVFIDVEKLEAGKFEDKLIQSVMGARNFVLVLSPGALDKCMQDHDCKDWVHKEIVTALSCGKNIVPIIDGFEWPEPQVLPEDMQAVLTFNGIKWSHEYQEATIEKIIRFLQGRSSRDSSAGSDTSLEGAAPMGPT
Regarding `CCN1C[C@]2(COC)[C@H](O)C[C@H](OC)[C@]34C1[C@H]([C@H](OC)[C@H]23)[C@]1(OC(C)=O)[C@H]2[C@@H](OC(=O)c3ccccc3)[C@](O)(C[C@H]24)[C@@H](OC)[C@@H]1O`, the remaining NAD was 10 nM (inactive).

Turning to `OC[C@@H](O)[C@H]1O[C@@H]2O[C@H](C(Cl)(Cl)Cl)O[C@@H]2[C@H]1O`, the remaining NAD was 10 nM (inactive). `C=C[C@H]1CN2CC[C@H]1C[C@H]2[C@H](OC(=O)OCC)c1ccnc2ccc(OC)cc12`: the remaining NAD was 10 nM (inactive). The same measure, in the same setting: with `CN1C2CC(OC(=O)C(CO)c3ccccc3)CC1C(O)C2` (centres undefined) the figure was 10 nM (inactive); with `CC(=O)[C@H]1CC[C@H]2[C@@H]3CC[C@@H]4C[C@H](O)CC[C@]4(C)[C@H]3CC[C@]12C`, 10 nM (inactive). Same read-out and setting: the value for `O=C(NN=Cc1ccc([N+](=O)[O-])o1)c1cc([N+](=O)[O-])cc([N+](=O)[O-])c1O` was 10 nM (inactive); that for `NC(=O)C[S@@](=O)C(c1ccccc1)c1ccccc1` was 10 nM (inactive); that for `CC(N)C(O)c1ccccc1` (centres undefined) was 10 nM (inactive). Still for that read-out and setting: with `CC[C@@H](c1cccc(O)c1)[C@@H](C)CN(C)C` the figure was 10 nM (inactive); with `CC[C@H]1[C@@H]2C[C@H]3[C@@H]4N(C)c5ccccc5[C@]45C[C@@H]([C@H]2[C@H]5O)N3[C@@H]1O`, 10 nM (inactive). Regarding `C[N+]1([O-])[C@@H]2CC[C@H]1CC(OC(=O)C(CO)c1ccccc1)C2` (some centres undefined), the remaining NAD is 10 nM (inactive). Take `C=CCNCCCCCCCCCC` (tested in a mixture with another compound): the remaining NAD is 10 nM (inactive). On to `O=c1nc(O)n(Cl)c(=O)n1Cl`, for which the remaining NAD is 10 nM (inactive). Same read-out and setting: the value for `COc1ccc(O)c(C(C)(C)C)c1` was 10 nM (inactive).

The next test deals with Mitogen-activated protein kinase 7 (Homo sapiens) (UniProt Q13164). In words: ERK5 transactivation activators in reporter cells, primary screen, cell-based, HTS (AID 1508626).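 Further: luciferase driven by Gal4-ERK5 fusion binding five Gal4 sites before minimal TATA.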 The following applies: HeLa Gal4-ERK5 transactivation, 18 h, at 5 µM, stronger effect = higher value.
Mitogen-activated protein kinase 7 (Homo sapiens), sequence (Q13164 whole entry, looked up, the tested form may be a part): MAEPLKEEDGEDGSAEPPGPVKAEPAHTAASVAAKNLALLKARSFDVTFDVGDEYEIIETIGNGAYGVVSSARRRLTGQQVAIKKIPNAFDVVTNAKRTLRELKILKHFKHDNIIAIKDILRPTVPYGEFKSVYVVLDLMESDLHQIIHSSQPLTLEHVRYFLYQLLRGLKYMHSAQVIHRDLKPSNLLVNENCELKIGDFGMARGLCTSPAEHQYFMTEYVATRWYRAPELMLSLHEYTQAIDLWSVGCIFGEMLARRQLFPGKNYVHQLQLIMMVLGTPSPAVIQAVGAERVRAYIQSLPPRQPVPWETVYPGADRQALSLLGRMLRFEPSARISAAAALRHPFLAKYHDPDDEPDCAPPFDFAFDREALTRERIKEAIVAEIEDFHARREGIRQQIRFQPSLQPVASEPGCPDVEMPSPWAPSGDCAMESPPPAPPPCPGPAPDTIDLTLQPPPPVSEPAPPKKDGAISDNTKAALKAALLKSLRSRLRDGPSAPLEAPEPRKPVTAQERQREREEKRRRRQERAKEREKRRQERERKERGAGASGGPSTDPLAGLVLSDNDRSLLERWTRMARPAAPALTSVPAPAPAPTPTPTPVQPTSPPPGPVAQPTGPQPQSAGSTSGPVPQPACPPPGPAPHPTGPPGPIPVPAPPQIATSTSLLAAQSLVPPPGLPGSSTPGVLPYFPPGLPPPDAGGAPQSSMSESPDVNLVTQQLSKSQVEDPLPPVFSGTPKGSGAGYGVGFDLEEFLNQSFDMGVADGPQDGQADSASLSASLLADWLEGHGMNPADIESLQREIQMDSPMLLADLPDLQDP
In the case of `C[N+]12CC[C@@]34c5ccccc5N5C(=O)CC6OCC=C(C1)[C@H](CC32)[C@@H]6C54` (some centres undefined), the luciferase signal was 140 AU (inactive). Still for that read-out and setting: the value for `CC(C)c1cc2c(c(O)c1O)[C@@]1(C(=O)O)CCCC(C)(C)[C@@H]1CC2` was 52 AU (inactive); that for `CC(=O)O[C@H]1[C@H]2[C@@H](OC(=O)Cc3ccccc3)[C@@H](C)C[C@]2(OC(C)=O)C(=O)/C(C)=C/[C@@H]2[C@H](CC[C@@]13CO3)C2(C)C` was 56 AU (inactive). On the same count and under the same terms, the value for `CCN1C[C@]2(COC)[C@H](O)C[C@H](OC)[C@]34C1[C@H]([C@H](OC)[C@H]23)[C@]1(OC(C)=O)[C@H]2[C@@H](OC(=O)c3ccccc3)[C@](O)(C[C@H]24)[C@@H](OC)[C@@H]1O` was 16 AU (inactive); that for `C=C[C@H]1CN2CC[C@H]1C[C@H]2[C@H](OC(=O)OCC)c1ccnc2ccc(OC)cc12` was 28 AU (inactive). Same read-out and setting: the value for `CN1[C@H]2C[C@H](OC(=O)[C@H](CO)c3ccccc3)C[C@@H]1[C@@H](O)C2` was 56 AU (inactive); that for `CC(=O)OCC1=C(C(=O)O)N2C(=O)[C@@H](NC(=O)CCCC(N)C(=O)O)[C@H]2SC1` (some centres undefined) was 56 AU (inactive); that for `C[C@]12CCC(=O)C[C@@H]1CC[C@@H]1[C@@H]2CC[C@]2(C)C(=O)CC[C@@H]12` was 68 AU (inactive). On to `CC(=O)[C@H]1CC[C@H]2[C@@H]3CC[C@H]4C[C@H](O)CC[C@]4(C)[C@H]3CC[C@]12C`, for which the luciferase signal is 24 AU (inactive).

On to `CN[C@@H]1[C@@H](O)[C@@H](O[C@@H]2[C@@H](O)[C@H](O[C@H]3O[C@H]([C@@H](C)O)[C@@H](O)[C@H](O)[C@H]3N)[C@@H](N)C[C@H]2N)OC[C@]1(C)O`, for which the luciferase signal was 52 AU (inactive). Still for that read-out and setting: with `CC[C@]12C=CCN3CC[C@@]4(c5ccc(OC)cc5N(C)[C@H]4[C@@](O)(C(=O)OC)[C@@H]1OC(C)=O)[C@@H]32` the figure was 44 AU (inactive); with `CC(=O)OC1CCC2(C)C(CCC3C2CCC2(C)C(C4=CC(=O)OC4)C(OC(C)=O)CC32O)C1` (centres undefined), 16 AU (inactive); with `CC(C)[C@@H]1NC(=O)[C@H](C)OC(=O)[C@@H](C(C)C)NC(=O)[C@@H](C(C)C)OC(=O)[C@H](C(C)C)NC(=O)[C@H](C)OC(=O)[C@@H](C(C)C)NC(=O)[C@@H](C(C)C)OC(=O)[C@H](C(C)C)NC(=O)[C@H](C)OC(=O)[C@@H](C(C)C)NC(=O)[C@@H](C(C)C)OC1=O`, 36 AU (inactive). Still for that read-out and setting: with `CCN1C[C@]2(OC(=O)c3ccccc3NC(C)=O)CC[C@H](OC)[C@]34C1[C@H](C[C@H]23)[C@@]1(O)C[C@H](OC)[C@H]2C[C@@H]4[C@]1(O)[C@H]2OC` the figure was 84 AU (inactive); with `CN(CC[C@H](N)CC(=O)N[C@H]1C=C[C@H](n2ccc(N)nc2=O)O[C@@H]1C(=O)O)C(=N)N`, 80 AU (inactive).
